# Laboratory results published in PubChem BioAssay (NCI).
# Compounds without any hit were thinned out: in the full panel of roughly 83,000, 20% have a hit.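 How to read the values: 0–100, growth inhibition (40 = 60% inhibited); 0, no net growth; -100 to 0, cell death (-40 = 40% of starting cells died; -100 = all dead).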 Values without a mark were called inactive. Activity calls are given as the source filed them. Rule for the calls: active = growth percent below 10; inactive = the rest.
# Experiments:
# Test in all cases: NCI-60 one-dose screen, 48 h (100 = growth as untreated, 0 = no growth, -100 = all killed)
# SR leukemia = details: 10 µM unless noted
# OVCAR-8 ovarian = details: 10 µM unless noted
# OVCAR-4 ovarian = details: 10 µM
# IGROV1 ovarian = details: 10 µM unless noted
# OVCAR-3 ovarian = details: 10 µM unless noted
# HS 578T breast = details: 10 µM unless noted
# NCI/ADR-RES ovarian = details: 10 µM unless noted
# OVCAR-5 ovarian = details: 10 µM unless noted
# SK-OV-3 ovarian = details: 10 µM unless noted
Compound,growth (SR leukemia),growth (OVCAR-8 ovarian),growth (OVCAR-4 ovarian),growth (IGROV1 ovarian),growth (OVCAR-3 ovarian),growth (HS 578T breast),growth (NCI/ADR-RES ovarian),growth (OVCAR-5 ovarian),growth (SK-OV-3 ovarian)
Nn1c(Nc2ccc(S(=O)(=O)Nc3ncccn3)cc2)nnc(/C=C/c2c(O)ccc3ccccc23)c1=O,89.7%,93.4%,75.8%,82.9%,80.1%,94.9%,94.6%,–,–
COc1cccc(-c2[nH]c(=S)ncc2C(=O)c2ccccc2)c1,28.3%,97.4%,94.9%,77.2%,83.2%,–,91.8%,93.8%,107%
COc1cc2c(cc1OCCCCCOc1ccc(-n3c(C)nc4ccccc4c3=O)cc1)N=C[C@@H]1CCCN1C2=O,-25.4% (active),9.85% (active),-27.8% (active),-28.7% (active),-15.8% (active),–,-14.6% (active),10.5%,-0.258% (active)
CC1(C)C(=O)/C(=C\c2cccnc2)C[C@]2(C)[C@H]3CC[C@@H]4[C@H]5[C@H](C(=O)/C=C/c6cccnc6)CC[C@]5(C(=O)O)CC[C@@]4(C)[C@]3(C)CC[C@@H]12,25.8% [100 µM],0.147% [100 µM] (active),–,-34.3% [100 µM] (active),-75.4% [100 µM] (active),-0.172% [100 µM] (active),-1.33% [100 µM] (active),-49% [100 µM] (active),-68.5% [100 µM] (active)
CCOC(=O)c1c[nH]n2c(=S)ncnc12,107%,104%,101%,121%,99.5%,118%,99.1%,103%,103%
O=C(O)CSCc1nnc2n(Cc3ccccc3)c(=O)c3c4c(sc3n12)CCCC4,75.6%,92.6%,95.6%,–,107%,99.1%,96.6%,94.1%,106%
C1=C[C@H]2O[C@@H]1c1ccc3[nH]ccc3c12,84.6%,104%,115%,–,110%,119%,63.7%,105%,98.7%
O=C1C(Cl)=C(Nc2ccc3cn[nH]c3c2)C(=O)c2ccccc21,-52% (active),-58.2% (active),-98.9% (active),-83.5% (active),–,-50.4% (active),-67.5% (active),-37.9% (active),87.2%
CCOc1ccccc1/C=N\Nc1ccc(S(=O)(=O)c2ccc(N/N=C/c3ccccc3OCC)cc2)cc1,94.8%,93.1%,96.6%,76%,–,-24.9% (active),92.8%,95%,87.6%
